ChEMBL document CHEMBL3988442, “University of Dundee, Small-Polar-MMV Screening Library” (2021)
Screen size: about 69,000 compounds; about 1,000 (1.4%) showed an effect of 50% or more. For the sample, strong results were picked, then their nearest neighbours and some compounds at random.

Test system: Leishmania donovani
Assay: Leishmania intramacrophage assay
Type: functional, organism-based
Design: scale not given: in the data most compounds retested in dose-response had high values

Cc1cc(NC(=O)CN2CCn3c(nnc3C(C)C)C2)n(C)n1
Percent Effect (30 µM): -15.63%

Cc1nsc(N2CCCN(C(=O)NCc3cc(C)on3)CC2)n1
Percent Effect (30.3 µM, […]): 8.411%

CN(CCNc1ncc2c(n1)CCN2c1ccccc1)S(C)(=O)=O
Percent Effect (30.3 µM, […]): 14.06%

Cc1cnn(CCC(=O)N2CCCC(c3cc(C(N)=O)[nH]n3)C2)c1 (stereo not given)
Percent Effect (30 µM, 30.03 µM): 2.466%

COc1ccccc1CC(=O)N1CCC(OCc2cccnc2)CC1
Percent Effect (30.3 µM, […]): 5.945%

Cc1ccccc1SC1CCN(C(=O)CCCS(N)(=O)=O)CC1
Percent Effect (30.3 µM, […]): 28.86%

Cc1ccccc1SC1CCN(C(=O)C2CNC(=O)N2)CC1 (stereo not given)
Percent Effect (30.3 µM, […]): -12.93%

Cc1ccccc1SC1CCN(C(=O)[C@@H]2C[C@@H](N)CN2)CC1
Percent Effect (30.3 µM, […]): 56.56%

Cc1ccccc1SC1CCN(C(=O)C2CNCC(=O)N2)CC1 (stereo not given)
Percent Effect (30.3 µM, […]): 24.39%

CN1C[C@@H](N)C[C@H]1C(=O)N1CCC(Cc2ccc(F)cc2)CC1
Percent Effect (30.3 µM, […]): 8.715%

Cc1ccccc1SC1CCN(C(=O)[C@H]2[C@@H]3CNC[C@@H]32)CC1
Percent Effect (30.3 µM, […]): 68.53%

Cc1nc[nH]c1C(=O)N1CC[C@@H](NC(=O)c2ccccn2)[C@H](O)C1
Percent Effect (30.3 µM, […]): 11.08%

COCC1CC2(CCN(Cc3nccn3C)CC2)CN1c1ncccn1.O=C(O)C(F)(F)F (stereo not given)
Percent Effect (30.3 µM, […]): 11.88%

CC(=O)c1c(C)nn(CC(=O)N2CCCC2c2ccc(C(N)=O)s2)c1C (stereo not given)
Percent Effect (30.3 µM, […]): 42.8%

Cc1n[nH]c2ncc(CNC3CCCN(c4ncccn4)C3)cc12.Cl (stereo not given)
Percent Effect (30.3 µM, […]): 15.17%

Cc1cnc(N2CCn3c(CN4CCOCC4)nnc3C2)nc1.O=C(O)C(F)(F)F
Percent Effect (30.3 µM, […]): 30.81%

COC(=O)CNC(=O)Cn1ccc2ccc(F)cc21
Percent Effect (30.3 µM, […]): 14.64%

CC(NC1CCN(CC(=O)N(C)C)CC1)c1cnn(C(C)C)c1 (stereo not given)
Percent Effect (30.3 µM, […]): -44.29%

Cc1nc(-c2c(C)noc2C)cc(C2CCN(CC(=O)N(C)C)CC2)n1
Percent Effect (30.3 µM, […]): 31.09%

Cc1cc(Cl)cc(C)c1CNC1CCN(CC(=O)N(C)C)CC1
Percent Effect (30.3 µM, […]): 66.45%

CC(C)Oc1cc(N2CCC(C(N)=O)CC2)nc(N)n1
Percent Effect (30.3 µM, […]): 14.18%

COc1ccc(C2CCCN2C(=O)c2cc3c([nH]c2=O)CCC3)cc1 (stereo not given)
Percent Effect (30 µM, 30.03 µM): 22.34%

O=C1CC2(CCSC2)C(=O)N1Cc1coc(-c2ccccc2)n1 (stereo not given)
Percent Effect (30.3 µM, […]): 4.889%

CNC(=O)N1CCCCC1CCNS(C)(=O)=O (stereo not given)
Percent Effect (30.3 µM, […]): 6.391%

Cc1nn(C)c(N(C)C)c1CNCc1ccccc1Cn1cncn1
Percent Effect (30 µM, 30.03 µM): 20.9%

Cc1ccc(C(C(=O)O)N2CCCN(Cc3ccccn3)CC2)c(F)c1 (stereo not given)
Percent Effect (30.3 µM, […]): 23.66%

O=C(O)C(c1ccc(Cl)c(F)c1)N1CCN(Cc2ccccn2)CC1 (stereo not given)
Percent Effect (30.3 µM, […]): 61.2%

Cc1cc(F)c(C(C(=O)O)N2CCN(Cc3ccccn3)CC2)cc1Cl (stereo not given)
Percent Effect (30.3 µM, […]): 5.04%

COCCC(=O)N1CCCC1c1nccc(C)n1 (stereo not given)
Percent Effect (30.3 µM, […]): 11.84%

Cl.Fc1cccc(CN2CCC(c3cc4ncccc4cn3)CC2)c1F
Percent Effect (30.3 µM, […]): 51.12%

Cl.Fc1ccc(F)c(CN2CCC(c3cc4ncccc4cn3)CC2)c1
Percent Effect (30.3 µM, […]): 33.05%

Fc1cc(F)cc(CN2CCC(c3cc4ncccc4cn3)CC2)c1
Percent Effect (30.3 µM, […]): 29.54%

Cn1nnnc1SCC(=O)N1CCN(C(=O)C2CC2c2cccs2)CC1 (stereo not given)
Percent Effect (30.3 µM, […]): -0.756%

Cc1cnn(CCNCC(O)c2ccc3c(c2)OCCO3)c1 (stereo not given)
Percent Effect (30.3 µM, […]): -28.04%

CN1CCN([C@@H]2CCN(Cc3ccc4cc(F)ccc4n3)C[C@H]2O)CC1
Percent Effect (30.3 µM, […]): 33.38%

O[C@@H]1CN(CC2=Cc3cc(Cl)ccc3OC2)CC[C@H]1N1CCCCCC1
Percent Effect (30.3 µM, […]): 44.96%

CN1CCN([C@@H]2CCN(CC3=Cc4cc(Cl)ccc4OC3)C[C@H]2O)CC1
Percent Effect (30.3 µM, […]): 96.13%

CN1C(=O)C2(CCCN(C(=O)c3cccnc3O)C2)c2ccccc21 (stereo not given)
Percent Effect (30.3 µM, […]): 4.492%

Cc1c(O)cccc1C(=O)N1CCCC2(C1)C(=O)N(C)c1ccccc12 (stereo not given)
Percent Effect (30.3 µM, […]): 10.13%

CNc1ncccc1C(=O)N1CCCC2(C1)C(=O)N(C)c1ccccc12 (stereo not given)
Percent Effect (30.3 µM, […]): 63.07%

O=C(NCC1(O)CCOc2ccccc21)Nc1ccccc1 (stereo not given)
Percent Effect (30.3 µM, […]): 35.58%

CN(CCO)C[C@@H]1CN(C(=O)c2cccc(OC(F)F)c2)C[C@@H]1CO
Percent Effect (30.3 µM, […]): 59.47%

COCCN(C)C[C@@H]1CN(C(=O)c2cccc(C#N)c2)C[C@@H]1CO
Percent Effect (30.3 µM, […]): -5.773%

COCCN(C)C[C@@H]1CN(C(=O)c2cccc(Cl)c2)C[C@@H]1CO
Percent Effect (30.3 µM, […]): -8.073%

COc1ccc(C(=O)N2CCCC2c2cnn(C)c2)cn1 (stereo not given)
Percent Effect (30 µM): 3.221%

CN(Cc1ccco1)Cc1ccccc1CNC(=O)c1cnccn1
Percent Effect (30.3 µM, […]): 16.56%

CC(C)N(CCO)C(=O)c1cc(COc2ccc3c(c2)CCCC3)on1
Percent Effect (30.3 µM, […]): 15.58%

O=C(NCCc1cccnc1)C1CCCN(Cc2ccco2)C1 (stereo not given)
Percent Effect (30.3 µM, […]): -19.49%

Cc1cnccc1NCCNC(=O)C1CCCN(Cc2ccco2)C1 (stereo not given)
Percent Effect (30.3 µM, […]): 54.03%

O=C(NCCCc1ccncc1)C1CCCN(Cc2ccco2)C1 (stereo not given)
Percent Effect (30 µM, 30.03 µM): 28.63%

CCN(C)c1ncnc2c1CCN(C(=O)c1cnccn1)CC2.O=C(O)C(F)(F)F
Percent Effect (30.3 µM, […]): 16.93%

Cc1ncoc1C(=O)N1C[C@H]2CCC[C@@]2(COCC2CCOCC2)C1
Percent Effect (30 µM, 30.03 µM): 24.66%

CN1C(=O)CCCC12CCCN(C(=O)c1cccc(C(F)(F)F)c1)C2 (stereo not given)
Percent Effect (30.3 µM, […]): 25.18%

CN(C)CCCNCCC(Cc1ccccc1)C1CCOC(C)(C)C1.O=C(O)C(=O)O (stereo not given)
Percent Effect (30.3 µM, […]): 91.79%

CN(C)CCNCCC(Cc1ccccc1)C1CCOC(C)(C)C1.O=C(O)C(=O)O (stereo not given)
Percent Effect (30.3 µM, […]): 11.95%

CCN(CC)CCNCC1CCOC(C)(C)C1 (stereo not given)
Percent Effect (30.3 µM, […]): 12.8%

CN(C)CCNCC1CCOC(C)(C)C1 (stereo not given)
Percent Effect (30.3 µM, […]): -2.235%

CC(CCc1ccccc1)NC(=O)CNCCCN(C)C.O=C(O)C(=O)O (stereo not given)
Percent Effect (30.3 µM, […]): -24.91%

CN(C)CCCNC(=O)C(c1cccc(F)c1)N(C)C (stereo not given)
Percent Effect (30.3 µM, […]): 17.93%

CN(C)CCCNCC1CCOC(C)(C)C1 (stereo not given)
Percent Effect (30.3 µM, […]): 10.54%

CN(C)CCCNCCC(c1ccccc1)C1CCOC(C)(C)C1.O=C(O)C(=O)O (stereo not given)
Percent Effect (30.3 µM, […]): 97.24%

CN(C)CCNCCC(c1ccccc1)C1CCOC(C)(C)C1.O=C(O)C(=O)O (stereo not given)
Percent Effect (30.3 µM, […]): 94.59%

C[C@@H]1CN(C(=O)C2CCS(=O)(=O)CC2)C[C@@]1(O)C1CC1
Percent Effect (30.3 µM, […]): -11.49%

Cc1nc(C)n(CC2CCCCN2CCCO)n1 (stereo not given)
Percent Effect (30.3 µM, […]): -18.17%

CC(=O)Nc1cc2c(cc1C)OCO2
Percent Effect (30.3 µM, […]): 3.338%

Cc1ccc(F)cc1NS(=O)(=O)c1cc2c(c(C(=O)O)c1)OCCO2
Percent Effect (30 µM): 10.19%

CN1CCO[C@@H]2CN(C(=O)NCc3ccccc3)CC[C@@H]2C1.O=C(O)C(F)(F)F
Percent Effect (30.3 µM, […]): 14.01%

O=C(N1CCCC1)N1C[C@H]2CCC[C@@]2(COCc2ccccn2)C1.O=C(O)C(F)(F)F
Percent Effect (30.3 µM, […]): 12.71%

Cc1ccc(CN2CC[C@@H]3OCCN(Cc4ccncc4)[C@H]3CC2)s1.O=C(O)C(F)(F)F.O=C(O)C(F)(F)F.O=C(O)C(F)(F)F
Percent Effect (30.3 µM, […]): -14.43%

CS(=O)(=O)NCCCNC(=O)NCc1ccccc1
Percent Effect (30 µM): 13.69%

CN(C)CC(=O)N1CC2(CCN(C(=O)Nc3ccccc3)C2)C1.O=C(O)C(F)(F)F
Percent Effect (30.3 µM, […]): 27.48%

Cc1nnc([C@]23COC[C@H]2CN(Cc2cnn(C)c2)C3)o1.O=C(O)C(F)(F)F
Percent Effect (30.3 µM, […]): 10.4%

Cc1ccc(CNCC2CCN(CC(O)c3ccccc3)CC2)o1 (stereo not given)
Percent Effect (30 µM): 53.67%

CC(O)CN1CCC(CNCc2ccccc2Cl)CC1 (stereo not given)
Percent Effect (30 µM): 7.148%

COc1ccc(CNCC2CCN(CC(C)O)CC2)c2ccccc12 (stereo not given)
Percent Effect (30 µM, 30.03 µM): 95.94%

COc1cccc(CNCC2CCN(CC(C)O)CC2)c1OC (stereo not given)
Percent Effect (30 µM): -4.893%

Cc1noc(C)c1CNCC1CCN(CC(O)c2ccccc2)CC1 (stereo not given)
Percent Effect (30 µM, 30.03 µM): 48.93%

CC(O)CN1CCC(CNCc2ccccc2F)CC1 (stereo not given)
Percent Effect (30 µM): 14.91%

CC(O)CN1CCC(CNCc2ccccc2Br)CC1 (stereo not given)
Percent Effect (30 µM, 30.03 µM): 58.06%

Cc1ncccc1CNCC1CCN(CC(O)c2ccccc2)CC1 (stereo not given)
Percent Effect (30 µM, 30.03 µM): 43.15%

CCOc1ccccc1CNCC1CCN(CC(C)O)CC1 (stereo not given)
Percent Effect (30 µM): 14.79%

CCOc1ccc(NC(=O)N2CCNC(=O)C2)c(C(F)(F)F)c1
Percent Effect (30.3 µM, […]): -5.154%

c1ccc(OCCCN2CCOC(CNc3cccnn3)C2)cc1 (stereo not given)
Percent Effect (30 µM): 30.1%

CCc1nnc(CN(C)C(=O)C(CC)n2c(CC)nc3ccccc32)o1 (stereo not given)
Percent Effect (30.3 µM, […]): 37.19%

CC(=O)N1CC(=O)N(c2cnn(C)c2)CC12CCN(Cc1ccco1)C2 (stereo not given)
Percent Effect (30.3 µM, […]): 8.312%

CC(c1nc(C(C)(C)C)no1)N1CCN(C(=O)CN2CCOCC2)CC1 (stereo not given)
Percent Effect (30.3 µM, […]): 24.72%

CSC(C)(C)CNC(=O)NC1CCC1
Percent Effect (30.3 µM, […]): -4.731%

CCc1ccccc1NC(=O)NCc1nnc(SC)n1C
Percent Effect (30.3 µM, […]): 23.33%

CSc1nnc(CNC(=O)Nc2ccccc2F)n1C
Percent Effect (30.3 µM, […]): 17.43%

COc1ccccc1NC(=O)NCc1nnc(SC)n1C
Percent Effect (30.3 µM, […]): 56.86%

O=C(c1cnc2ccc(Cl)cc2c1NCc1ccco1)N1CCCCC1
Percent Effect (30.3 µM, […]): -0.01015%

Cc1nc(C)n(CC2CCCCN2CCOc2ccc(C#N)cc2)n1 (stereo not given)
Percent Effect (30 µM): 19.26%

COC(=O)NC1(C(=O)Nc2ccc(-c3ncc[nH]3)cc2)CCCC1
Percent Effect (30.3 µM, […]): 26.54%

CCc1noc(C2CCCCN2C(=O)c2cc(C)oc2C)n1 (stereo not given)
Percent Effect (30.3 µM, […]): -92.24%

Cc1ccc(C(=O)N2CCC3(CC2)COC(COc2ccccn2)C3)o1.O=C(O)C(F)(F)F (stereo not given)
Percent Effect (30 µM, 30.03 µM): -68.01%

CCS(=O)(=O)N1CCC2(CC1)COC(COc1cccnc1)C2.O=C(O)C(F)(F)F (stereo not given)
Percent Effect (30.3 µM, […]): 15.1%

Cc1ccc(C(=O)N2CCC3(CC2)COC(COc2cccnc2)C3)o1.O=C(O)C(F)(F)F (stereo not given)
Percent Effect (30.3 µM, […]): 59.81%

Cc1ccc(N2CCCC(NCC(=O)NC3CCOCC3)C2)nn1 (stereo not given)
Percent Effect (30 µM, 30.03 µM): 24.15%

CCc1nc(C2CCCN(c3nccc(N4CCCC4)n3)C2)no1 (stereo not given)
Percent Effect (30.3 µM, […]): 4.333%

CC(C)CCN1CC[C@H](c2nnc(Cc3c[nH]c4ccccc34)o2)C1
Percent Effect (30.3 µM, […]): 31.19%
